Data reported in PubChem BioAssay (NCI).
Compounds without any hit were thinned out: in the full panel of roughly 83,000, 20% have a hit.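 A percent growth of 40 corresponds to 60% growth inhibition; 0 means no net growth; -100 means all cells died. Active threshold: below 10.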 A number with no mark means an inactive call. Calls of active or inactive are those of the source.

Test system: CCRF-CEM leukemia
Experiment: NCI-60 one-dose screen, 48 h (100 = growth as untreated, 0 = no growth, -100 = all killed)
Details: 10 µM unless noted

SMILES | growth
O=C1C=CC(=O)N1c1ccc2c(c1)Cc1cc(F)ccc1-2 | 65.2%
OCCN1CCN(c2nc(Nc3ccc(-c4nc5ccccc5[nH]4)cc3)c3cn[nH]c3n2)CC1 | -73.9% (active)
COc1cc(-c2nc3ccccc3[nH]2)ccc1OCC(=O)N=Nc1c(O)[nH]c2ccc(Cl)cc12 | -46.7% (active)
CC(=O)Oc1ccc(Cl)cc1CN(C(C)=O)C1CCCCC1 | 87.9%
COc1cc(Nc2cc(C)nc(N3CCN(c4ccnc5cc(Cl)ccc45)CC3)n2)cc(OC)c1 | 5.29% (active)
CCN1CCN(c2nc(NCCNc3ccnc4cc(Cl)ccc34)c3ccccc3n2)CC1 | -12.8% (active)
COc1ccc(C(=O)c2sc3nc4c(c(-c5cccnc5)c3c2N)CCCC4)cc1OC | 55.5%
CSc1nc(NCCO)c(C#N)c(-c2cccc([N+](=O)[O-])c2)n1 | 99.1%
CN1CCN=C1c1ccc(NC(=O)c2ccc(C(=O)Nc3ccc(C4=NCCN4C)cc3)cc2)cc1 | 110%
OCCNc1nccc(N2CCN(c3ccnc4cc(Cl)ccc34)CC2)n1 | 66.5%
COc1ccc(C(=O)c2sc3nc(C)cc(C)c3c2N)cc1OC | 98.2%
CCCCn1cnc2c(Sc3c([N+](=O)[O-])ncn3C)nc(N)nc21 | 86.9%
Fc1ccc(CNc2cccc3[nH]c(C(F)(F)F)nc23)cc1 | 52.4%
CCCCCCN(CCCCCC)C(=N)c1ccnc2ccccc12 | -4.39% (active)
COc1ccc(-c2cc(=O)c3c(OC)c4ccoc4cc3o2)cc1 | 109%
COc1ccc(CN2c3ccccc3Oc3ccccc32)cc1F | 66.7%

SMILES | growth
C=CC(=O)Nc1cccc(-c2nc(SC)nc(NCCc3ccc(OC)c(OC)c3)c2C#N)c1 | 26.3%
CC[C@H]1OC(=O)[C@H](C)[C@@H](O[C@H]2C[C@@](C)(OC)[C@@H](O)[C@H](C)O2)[C@H](C)[C@@H](O[C@@H]2O[C@H](C)C[C@H](N(C)C)[C@H]2O)[C@](C)(O)C[C@H](C)CN(C)[C@H](C)[C@@H](O)[C@]1(C)O | 120%
Cc1nc(Nc2ccc(F)c(Cl)c2)sc1C(=O)O | 9.7% (active)
O=C(Nc1cccc2[nH]c(C(F)(F)F)nc12)c1ccc(-n2cnnn2)cc1 | 28.6%
Cc1cc(Nc2ccc(C)c(Cl)c2)n2nc(C(F)(F)F)nc2n1 | 62%
CCOc1cc2c(cc1OCC)C(c1cc(OC)c(O)cc1Cl)NCC2 (stereo unspecified) | 108%
COc1ccc(CCNc2nc(SC)nc(-c3cccc([N+](=O)[O-])c3)c2C#N)cc1OC | 98.7%
FC(F)(F)c1nc2c(NCc3ccc(-c4ccccc4)cc3)cccc2[nH]1 | 44.8%
NC(=NCCCOc1ccc(Cl)cc1)Nc1ccc(C(F)(F)F)cc1 | 3.2% (active)
NC(=NCCCC1(c2ccccc2)CCCC1)Nc1ccc(Cl)cc1 | 4.14% (active)
O=C1c2cc3c(cc2-c2c1c1cc(F)c(F)cc1c(=O)n2CCCn1ccnc1)OCO3 | 7.04% (active)
CSc1ccc(-c2ccccc(=O)c2O)cc1 | 3.72% (active)
O=c1nc2oc3ccc4ccccc4c3cc-2s1 | 13.7%
O=C1c2ccccc2OC=C(c2ccccc2)N1CCCCNc1ccc(S(=O)(=O)Nc2ncccn2)cc1 | 75.6%
COc1cccc2c1C(=O)c1c(O)c3c(c(O)c1C2=O)C[C@](O)(C(=O)CO)C[C@H]3O[C@@H]1C[C@@H](NC(=O)CCCCCN(C)C2(c3ccc(F)cc3)CC3CCC2C3)[C@H](O)[C@@H](C)O1 (stereo partly specified) | -22.2% (active)
N#Cc1cnn(-c2nc3c(Cl)cccc3s2)c1N | 91.1%

Test system: MOLT-4 leukemia
Experiment: as above
Details: 10 µM unless noted

SMILES | growth
O=C1C=CC(=O)N1c1ccc2c(c1)Cc1cc(F)ccc1-2 | 43.7%
OCCN1CCN(c2nc(Nc3ccc(-c4nc5ccccc5[nH]4)cc3)c3cn[nH]c3n2)CC1 | -79.6% (active)
COc1cc(-c2nc3ccccc3[nH]2)ccc1OCC(=O)N=Nc1c(O)[nH]c2ccc(Cl)cc12 | -45.1% (active)
CC(=O)Oc1ccc(Cl)cc1CN(C(C)=O)C1CCCCC1 | 85.9%
C=CCSSc1ncnc2c1ncn2C1OC(CO)C(O)C1O (stereo unspecified) | 13.2%
COc1cc(Nc2cc(C)nc(N3CCN(c4ccnc5cc(Cl)ccc45)CC3)n2)cc(OC)c1 | 5.97% (active)
CCN1CCN(c2nc(NCCNc3ccnc4cc(Cl)ccc34)c3ccccc3n2)CC1 | 6.3% (active)
COc1ccc(C(=O)c2sc3nc4c(c(-c5cccnc5)c3c2N)CCCC4)cc1OC | 41.4%
CSc1nc(NCCO)c(C#N)c(-c2cccc([N+](=O)[O-])c2)n1 | 99%
CN1CCN=C1c1ccc(NC(=O)c2ccc(C(=O)Nc3ccc(C4=NCCN4C)cc3)cc2)cc1 | 100%
OCCNc1nccc(N2CCN(c3ccnc4cc(Cl)ccc34)CC2)n1 | 52.4%
COc1ccc(C(=O)c2sc3nc(C)cc(C)c3c2N)cc1OC | 96.4%
COc1cccc(/C=N/NC(=O)c2ccccc2Nc2ccnc(C(F)(F)F)c2)c1O | 34.1%
C=CCSSC1N=CNc2nc[nH]c21 (stereo unspecified) | 34.9%
CCCCn1cnc2c(Sc3c([N+](=O)[O-])ncn3C)nc(N)nc21 | 49.5%
Fc1ccc(CNc2cccc3[nH]c(C(F)(F)F)nc23)cc1 | 41.7%
CCCCCCN(CCCCCC)C(=N)c1ccnc2ccccc12 | 48.8%
COc1ccc(C(=S)N2CCN(c3cccc(Cl)c3)CC2)cc1 | 108%
O=C(N/N=C/c1ccccc1O)c1ccccc1Nc1ccnc(C(F)(F)F)c1 | 5.72% (active)
COc1ccc(-c2cc(=O)c3c(OC)c4ccoc4cc3o2)cc1 | 84.7%

SMILES | growth
COc1ccc(CN2c3ccccc3Oc3ccccc32)cc1F | 42%
C=CC(=O)Nc1cccc(-c2nc(SC)nc(NCCc3ccc(OC)c(OC)c3)c2C#N)c1 | 2.39% (active)
CC[C@H]1OC(=O)[C@H](C)[C@@H](O[C@H]2C[C@@](C)(OC)[C@@H](O)[C@H](C)O2)[C@H](C)[C@@H](O[C@@H]2O[C@H](C)C[C@H](N(C)C)[C@H]2O)[C@](C)(O)C[C@H](C)CN(C)[C@H](C)[C@@H](O)[C@]1(C)O | 103%
Cc1nc(Nc2ccc(F)c(Cl)c2)sc1C(=O)O | 6.93% (active)
O=C(Nc1cccc2[nH]c(C(F)(F)F)nc12)c1ccc(-n2cnnn2)cc1 | 32.4%
Cc1cc(Nc2ccc(C)c(Cl)c2)n2nc(C(F)(F)F)nc2n1 | 74.1%
CCOc1cc2c(cc1OCC)C(c1cc(OC)c(O)cc1Cl)NCC2 (stereo unspecified) | 112%
COc1ccc(CCNc2nc(SC)nc(-c3cccc([N+](=O)[O-])c3)c2C#N)cc1OC | 95%
FC(F)(F)c1nc2c(NCc3ccc(-c4ccccc4)cc3)cccc2[nH]1 | 9% (active)
CCN(CC)c1ccc(-c2cc(-c3cc(OC)c(OC)c(OC)c3)nc(N3CCOCC3)c2C#N)cc1 | 18.8%
NC(=NCCCOc1ccc(Cl)cc1)Nc1ccc(C(F)(F)F)cc1 | 4.99% (active)
NC(=NCCCC1(c2ccccc2)CCCC1)Nc1ccc(Cl)cc1 | -0.285% (active)
O=C1c2cc3c(cc2-c2c1c1cc(F)c(F)cc1c(=O)n2CCCn1ccnc1)OCO3 | -14.3% (active)
CSc1ccc(-c2ccccc(=O)c2O)cc1 | 2.65% (active)
O=c1nc2oc3ccc4ccccc4c3cc-2s1 | 25.1%
O=C1c2ccccc2OC=C(c2ccccc2)N1CCCCNc1ccc(S(=O)(=O)Nc2ncccn2)cc1 | 85.3%
C=C(C)C(=O)Nc1ccc(NC(C)C)cc1 | 128%
COc1cccc2c1C(=O)c1c(O)c3c(c(O)c1C2=O)C[C@](O)(C(=O)CO)C[C@H]3O[C@@H]1C[C@@H](NC(=O)CCCCCN(C)C2(c3ccc(F)cc3)CC3CCC2C3)[C@H](O)[C@@H](C)O1 (stereo partly specified) | -27.7% (active)
N#Cc1cnn(-c2nc3c(Cl)cccc3s2)c1N | 92.4%
